Holding throughout (details): concentration: 1 μM, replicates: in singlicate; n = 1
Assay [1] has as its system EPHA2.
Assay [2] has as its system EPHA3.
Assay [3] deals with EPHA4.
Assay [4] has as its system EPHA5.
For assay [5], the system named is EPHA6.
Assay [6] concerns EPHA7.
Assay [7] has as its system EPHA8.
The subject of assay [8] is EPHB1.
Assay [9] has as its system EPHB2.
Assay [10] deals with EPHB3.
Assay [11] deals with EPHB4.
Assay [12] relates to EPHB6.
Assay [13] has as its system ERBB2.
Assay [14] relates to ERBB3.
Assay [15] has as its system ERBB4.
The test system of assay [16] is T1, ERK1.
T1 construct: gene MAPK3

The test system of assay [17] is T2, ERK2.
T2 construct: gene MAPK1

The subject of assay [18] is T3, ERK3.
T3 construct: gene MAPK6

For assay [19], the system named is T4, ERK4.
T4 construct: gene MAPK4

In assay [20] the test system is T5, ERK5.
T5 construct: gene MAPK7
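Note: KINOMEscan kinase panel screen.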

For `Nc1nccc(-c2c(-c3ccc(F)cc3)ncn2C2CCN(Cc3ccccc3)CC2)n1` [SB-219980], the “%Inh” value is 0% in [1]; 0% in assay [2]; 4% in assay [3]; 21% in assay [4]; 24% in assay [5]; 0% in [6]. Also, the “%Inh” value is reported as 1% in assay [7]; 9% in [8]; 0% in [9]; 20% in [10]; 17% in assay [11]; 58% in assay [12]. In addition, the “%Inh” value is reported as 18% in assay [13]; 0% in assay [14]; 19% in assay [15]; 0% in assay [16]; 21% in assay [17]; 0% in assay [18]. In addition, the “%Inh” value in assay [19] and in assay [20] was 0% each time.
Consider `COc1ccc(Nc2nccc(-c3ccc(NC(=O)c4cc5cc(F)ccc5[nH]4)cc3)n2)cc1` [GSK1229496], for which the “%Inh” value in assay [1] came to 1%; in assay [2], 1%; in assay [3], 0%; in assay [4] it was 0%; in assay [5], 0%; in [6], 0%. The “%Inh” value in assay [7] came out at 10%; in assay [8], 3%; in assay [9], 0%; in assay [10], 0%; in assay [11], 16%; in [12], 6%. Besides, the “%Inh” value in assay [13] amounted to 38%; in [14] it was 13%; in [15], 6%; in [16], 0%; in assay [17] it was 0%; in assay [18], 0%. The “%Inh” value in assay [19] and in [20] was 0% each time.
Regarding `COc1cccc(NC(=O)Nc2ccc(C)c(-c3ccc(C(=O)Nc4ccncc4)cc3)c2)c1` [GSK1398474], the “%Inh” value in assay [1] is listed as 1%; in assay [2], 5%; in [3] it was 15%; in assay [4] it was 2%; in [5], 13%; in [6], 13%. In addition, the “%Inh” value is 25% in [7]; 10% in assay [8]; 4% in [9]; 18% in assay [10]; 8% in assay [11]; 26% in assay [12]. For the same compound, the “%Inh” value in assay [13] worked out at 0%; in assay [14], 0%; in assay [15], 25%; in [16] it was 7%; in assay [17] it was 0%; in assay [18], 7%. Further, the “%Inh” value came out at 1% in [19] and 0% in assay [20].
For the compound `COC(=O)c1cccc(NC(=O)NC2CCN(c3ccnc(Nc4ccc(OC)cc4)n3)C2)c1` (stereo not shown) [GSK1379746], the “%Inh” value in assay [1] was determined as 6%; in [2], 0%; in assay [3] it was 4%; in [4] it was 0%; in assay [5], 0%; in [6] it was 3%. In addition, the “%Inh” value in assay [7] came out at 12%; in [8], 21%; in assay [9] it was 8%; in assay [10], 5%; in assay [11], 19%; in [12] it was 37%. Further, the “%Inh” value in [13] is listed as 65%; in assay [14] it was 24%; in assay [15] it was 23%; in assay [16], 0%; in [17], 0%; in [18], 5%. Also, the figures for the “%Inh” value in assay [19] and in assay [20] were 2% and 6%, respectively.
On to `CS(=O)(=O)CCNCc1nc(-c2ccc3ncnc(Nc4ccc5c(cnn5Cc5ccccc5)c4)c3c2)cs1.Cl.Cl` [GW569716], for which the “%Inh” value was 0% in assay [1]; 0% in assay [2]; 6% in assay [3]; 8% in assay [4]; 7% in assay [5]; 4% in assay [6]. For the same compound, the “%Inh” value in assay [7] stood at 11%; in [8], 0%; in [9], 0%; in [10], 13%; in [11] it was 8%; in assay [12] it was 21%. For the same compound, the “%Inh” value in [13] was found to be 100%; in [14] it was 98%; in assay [15], 92.4%; in assay [16], 4%; in [17], 10%; in assay [18] it was 0%. Also, the “%Inh” value in [19] and in assay [20] was 0% in each case.
As for `CC(=O)c1c(C)c2cnc(Nc3ccc(N4CCNCC4)cn3)nc2n(C2CCCC2)c1=O`, the “%Inh” value came to 16% in [1]; 0% in assay [2]; 0% in assay [3]; 0% in assay [4]; 0% in [5]; 0% in assay [6]. Also, the “%Inh” value came to 0% in [7]; 0% in assay [8]; 0% in assay [9]; 3% in assay [10]; 23% in assay [11]; 17% in [12]. Also, the “%Inh” value is reported as 9% in assay [13]; 0% in assay [14]; 0% in assay [15]; 0% in [16]; 0% in assay [17]; 89% in assay [18]. Also, the “%Inh” value in assay [19] amounted to 25%; in assay [20], 0%.
Regarding `Cc1ccccc1-c1cc(-c2c[nH]nc2-c2ccccn2)ccn1` [GW680061], the “%Inh” value in [1] is recorded as 10%; in assay [2], 0%; in assay [3], 11%; in assay [4] it was 0%; in assay [5] it was 11%; in assay [6] it was 14%. For the same compound, the “%Inh” value in assay [7] is 22%; in assay [8] it was 0%; in assay [9], 15%; in [10], 9%; in assay [11] it was 10%; in [12] it was 4%. Moreover, the “%Inh” value in assay [13] is given as 22%; in [14] it was 0%; in [15], 25%; in [16], 1%; in assay [17], 0%; in assay [18], 0%. In addition, the “%Inh” value in [19] turned out to be 25%; in [20], 0%.
For `CNc1nc(-c2ccc3c(N)n[nH]c3c2)cc(N2C[C@@H](C(=O)NC3CCCCC3)OC[C@H]2C)n1` [GSK2375584], the “%Inh” value in [1] is 0%; in [2], 0%; in assay [3], 8%; in assay [4], 0%; in assay [5] it was 1%; in assay [6], 8%. Also, the “%Inh” value turned out to be 13% in [7]; 7% in [8]; 0% in assay [9]; 11% in assay [10]; 14% in assay [11]; 0% in assay [12]. The “%Inh” value in [13] is reported as 27%; in [14], 15%; in [15], 24%; in assay [16], 0%; in [17] it was 1%; in assay [18], 0%. Also, the “%Inh” value is 8% in assay [19] and 0% in assay [20].
For `COc1ccc(Nc2nccc(N3CCC(NC(=O)c4cc5ccccc5s4)C3)n2)cc1` (stereo not shown) [GSK1379738], the “%Inh” value in [1] amounted to 0%; in assay [2], 0%; in assay [3] it was 8%; in [4], 0%; in [5], 1%; in [6] it was 7%. Besides, the “%Inh” value in assay [7] is on record as 13%; in assay [8], 20%; in assay [9], 12%; in assay [10] it was 11%; in [11] it was 0%; in [12], 17%. Also, the “%Inh” value is on record as 1% in [13]; 8% in [14]; 0% in assay [15]; 0% in assay [16]; 0% in assay [17]; 0% in [18]. Besides, the “%Inh” value in [19] was found to be 15%; in assay [20], 0%.
For `COc1ccc(CSc2nnc(-c3ccc4ncsc4c3)o2)cc1C(F)(F)F`, the “%Inh” value was 3% in assay [1]; 3% in [2]; 1% in assay [3]; 0% in [4]; 20% in [5]; 0% in assay [6]. Besides, the “%Inh” value in [7] came to 0%; in assay [8], 0%; in [9] it was 0%; in [10], 14%; in [11], 18%; in [12] it was 0%. The “%Inh” value in assay [13] is 0%; in assay [14] it was 0%; in assay [15] it was 0%; in assay [16] it was 0%; in assay [17], 30%; in assay [18] it was 0%. In addition, the “%Inh” value in assay [19] and in assay [20] was 0% throughout.
Turning to `COc1cc2ncnc(Nc3cccc(Br)c3)c2cc1OC.Cl` [GI230329], the “%Inh” value in [1] came out at 13%; in assay [2], 33%; in assay [3] it was 0%; in [4], 0%; in assay [5], 41%; in assay [6], 7%. In addition, the “%Inh” value in [7] was 12%; in assay [8], 20%; in assay [9], 9%; in assay [10] it was 1%; in assay [11], 21%; in assay [12] it was 3%. For the same compound, the “%Inh” value in assay [13] amounted to 97.1%; in [14], 41%; in [15], 72%; in assay [16], 0%; in assay [17], 0%; in assay [18], 6%. Besides, the “%Inh” value in [19] is on record as 22%; in assay [20], 0%.

Source of the values: article PMC5540273 (PLoS ONE, 2017).
